The results in this text go back to PubChem BioAssay (Tox21).

A short description of experiment [1]: qHTS assay for small molecules that induce genotoxicity in human embryonic kidney cells expressing luciferase-tagged ATAD5 - cell viability (AID 651634; calls by dose curve; further: nearly all actives have a fitted effect of over 25% in size; further: potency means the concentration at half of the fitted maximal effect). The gist of the method: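 15.5 hr compound or vehicle exposure of HEK293T cells expressing luciferase-tagged ATAD5 at 37C; live-cell protease activity is read by fluorescence after 30 min of CellTiter-Fluor.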
On the technique in general: Quantitative high-throughput screening tests each substance at several concentrations.

A short description of experiment [2]: qHTS assay for small molecule disruptors of the mitochondrial membrane potential - cell viability (AID 720634; calls by dose curve;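 further: human HepG2 liver cancer cells; series mostly up to about 83 µM; nearly all actives have a fitted effect of over 20% in size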). The gist of the method: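 In this qHTS format, HepG2 cells plated overnight were pinned with compound, incubated 1 hr, and assayed for ATP luminescence with CellTiter-Glo after m-MPI dye addition.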
Experiment [3] can be described thus: qHTS assay to test for compound auto fluorescence at 590 nm (red) in HepG2 cells (AID 720674). The procedure, abridged: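 Intrinsic compound fluorescence in the red window (Ex/Em 540/590 nm) is measured in attached HepG2 cells exposed for 1 hr, DMSO vehicle as baseline, benchmarked to Rose Bengal sodium.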
The nature of experiment [4]: qHTS assay to test for compound auto fluorescence at 535 nm (green) in HepG2 cells (AID 720675).
Experiment [5] in a line: qHTS assay to test for compound auto fluorescence at 460 nm (blue) in HEK293 cells (AID 720678). The procedure, abridged: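 Triamterene serves as the blue fluorophore standard. Compound signal at 405/460 nm is read in HEK293 wells (2,000 cells, 10% dialyzed FBS) after overnight treatment at 37C.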
Experiment [6] is described as follows: qHTS assay to test for compound auto fluorescence at 590 nm (red) in HEK293 cells (AID 720679). The gist of the method:
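We plated HEK293 cells in 10% dialyzed FBS medium, let them adhere for 4-5 hr, then added 23 nL compound. Overnight at 37C and 5% CO2 preceded fluorescence measurement at 540/590nm.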

Experiment [7] can be described thus: qHTS assay for small molecules that induce genotoxicity in human embryonic kidney cells expressing luciferase-tagged ATAD5 (AID 651632). Further: nearly all actives have a fitted effect of over 15% in size. The procedure, abridged:
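Concentration-response screen for ATAD5 upregulation in HEK293T luciferase reporter cells; 16 hr treatment at 37C, then luminescence after 30 min with Amplite at room temperature.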

Experiment [8] can be described thus: qHTS assay for small molecule agonists of the p53 signaling pathway - cell viability (AID 651633; calls by dose curve;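 further: p53RE-bla HCT reporter cells with a stable beta-lactamase p53 reporter; series mostly up to about 83 µM; nearly all actives have a fitted effect of over 30% in size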). The procedure, abridged:
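p53RE-bla cells, seeded at 4,000 per well and rested 5 h at 37 C/5% CO2, received compounds in DMSO for 16 h at 37 C. CellTiter-Glo was then added, and luminescence was read after 30 min at room temperature to gauge cytotoxicity.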

Experiment [9] can be described thus: qHTS assay for small molecule disruptors of the mitochondrial membrane potential (AID 720635). The gist of the method:
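HepG2 cells (2,000/well) attached overnight at 37C, then took compound for 1 hr at 37C, 5% CO2. Mito-MPS dye was added for 30 min; fluorescence was read at 490/535 nm (monomers) and 540/590 nm (aggregates).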

A number with no mark means an inactive call. Inconclusive results are not listed. Activity calls are given as the source filed them. Unless noted, the call rests on the fitted dose curve; in most records, active means well fitted curve in the direction sought with a large enough effect in the repeat runs; inconclusive means weak or mixed curves; inactive means no such curve, though single readings can be large; an effect the other way counts as inactive or inconclusive.
On the % scale 0 is the no-effect control and ±100 the full control effect.

As for `Cc1ccc(S(=O)(=O)N[C@@H](CCCCN)C(=O)CCl)cc1`, in experiment [1], the Potency is 29.8 µM (active). Also, the Potency result in experiment [2] is “inactive”. For the same molecule, the molecule was classed as inactive in experiment [3], in experiment [4], in experiment [5] and in [6].
With `CCC(=O)c1ccc(Cl)cc1`, the molecule was classed as inactive in experiment [7], in experiment [3], in experiment [4], in [5] and in experiment [6]. The Potency result in experiment [1] and in [2] was “inactive” throughout.
For `O=C(Cl)c1ccccc1`, the call in [7], in experiment [3], in experiment [4], in [5] and in experiment [6] was inactive. Besides, the Potency result in experiment [8], in experiment [1] and in experiment [2] was “inactive” in each case.
With `CNC(=O)Oc1cc(C)c(N(C)C)c(C)c1`, the result in experiment [7], in experiment [3], in experiment [4], in [5] and in experiment [6] was inactive. Besides, the Potency entry in experiment [8], in experiment [1] and in experiment [2] was “inactive” each time.
On to `CCOC(=O)C(Cl)Cc1cc(-n2nc(C)n(C(F)F)c2=O)c(F)cc1Cl` (centres undefined), for which the outcome in experiment [7], in experiment [3], in experiment [4], in experiment [5] and in [6] was inactive. Also, the Potency entry in [8] and in experiment [1] was “inactive” each time.
With `NNC(N)=O`, the result in [7], in experiment [3], in experiment [4], in experiment [5] and in [6] was inactive. For the same molecule, the Potency result in [8], in experiment [1] and in experiment [2] was “inactive” throughout.
With `O=C(O)c1c(Cl)ccc2cc(Cl)cnc12`, the result in experiment [7], in [3], in experiment [4], in experiment [5] and in experiment [6] was inactive. Also, the Potency entry in experiment [1] and in [2] was “inactive” in each case.
`O=[N+]([O-])c1cccc(CCl)c1`: the Potency entry in experiment [8], in [1] and in experiment [2] was “inactive” in each case. In addition, the call in experiment [3], in experiment [4], in [5] and in experiment [6] was inactive.
As for `CCCCCCCCBr`, the outcome in [7], in experiment [3], in experiment [4], in experiment [5] and in experiment [6] was inactive. The Potency result in experiment [8] and in experiment [1] was “inactive” in each case.
As for `Oc1ccc2c3c1O[C@H]1[C@@H](O)C=C[C@H]4[C@@H](C2)NCC[C@@]341`, the molecule was called inactive in experiment [7], in experiment [3], in experiment [4], in experiment [5] and in experiment [6]. Also, the Potency entry in [8] and in [1] was “inactive” each time.
As for `C=C(C)[C@H]1CN[C@H](C(=O)O)[C@H]1CC(=O)O`, the molecule was classed as inactive in experiment [7], in experiment [3], in experiment [4] and in [5]. Further, the Potency entry in experiment [8] and in experiment [2] was “inactive” throughout.
`CON(C)C(=O)Nc1ccc(Br)c(Cl)c1`: the outcome in experiment [7], in experiment [3], in experiment [4], in experiment [5] and in experiment [6] was inactive. Also, the Potency result in experiment [8] and in experiment [1] was “inactive” throughout.
With `CCc1cc(OC)c(C[C@H](C)N)cc1OC`, the call in experiment [7], in experiment [3], in [4], in [5] and in experiment [6] was inactive. Also, the Potency result in experiment [8], in experiment [1] and in experiment [2] was “inactive” throughout.
On to `O=C(NC(=O)c1c(F)cccc1F)Nc1cc(Cl)c(F)c(Cl)c1F`, for which the molecule was called inactive in experiment [7], in experiment [3], in experiment [4], in [5] and in experiment [6]. Further, the Potency entry in [8], in experiment [1] and in experiment [2] was “inactive” throughout.
As for `C[C@@H](N)[C@@H](O)c1ccccc1`, the Potency entry in experiment [2] and in [9] was “inactive” in each case. Besides, the fluorescence, relative to Rose Bengal in experiment [3] was -0.248% [at 18.6 µM]. Moreover, in experiment [4], the fluorescence, % of fluorescein control is -0.0859% [at 18.6 µM]. In experiment [5], the fluorescence, % of triamterene is 0.0027% [at 18.6 µM]. Also, in [6], the fluorescence, % of fluorescent control was -0.083% [at 18.6 µM].
On to `ClCCCCCCCl`, for which the result in experiment [7], in [3], in experiment [4], in experiment [5] and in experiment [6] was inactive. For the same molecule, the Potency result in experiment [1] and in [2] was “inactive” each time.
For `CCOP(=S)(OCC)Oc1ccc(Cl)cc1Cl`, the molecule was classed as inactive in experiment [7], in [3], in experiment [4] and in experiment [5]. The Potency result in [8] and in [1] was “inactive” in each case.
For the molecule `CCNc1nc(Cl)nc(NC(C)(C)C)n1`, the result in [7], in [3], in [4], in experiment [5] and in experiment [6] was inactive. Besides, the Potency result in experiment [8], in experiment [1] and in [2] was “inactive” throughout.
For `Brc1c(Br)c(Br)c(Br)c(Br)c1Br`, the activation in experiment [7] is 2.71% [at 8.08 µM]. Also, the results for the activity change, negative = cytotoxicity in [8] and in experiment [2] were 9.67% [at 8.08 µM] and 4.11% [at 8.08 µM], respectively. Also, the activity, negative = cytotoxicity in experiment [1] was 13.6% [at 8.08 µM]. The fluorescence, relative to Rose Bengal in experiment [3] is 0.167% [at 3.72 µM]. The fluorescence, % of fluorescein control in experiment [4] was 0.0147% [at 3.72 µM]. For the same molecule, in experiment [5], the fluorescence, % of triamterene was 0.185% [at 3.72 µM]. Further, the fluorescence, % of fluorescent control in experiment [6] is -0.438% [at 3.72 µM].
For the molecule `CCOC(=O)COc1ccc(Cl)cc1Cl`, the molecule was classed as inactive in [7], in [3], in experiment [4], in experiment [5] and in [6]. The Potency result in [8], in experiment [1] and in [2] was “inactive” throughout.
